We go through nine sequences from PMC8384837, “Expanding the binding specificity for RNA recognition by a PUF domain”.

What all share (assay): yeast three-hybrid, YBZ-1, SC-Leu-His + 0.5 mM 3-AT, 4 days
Holding throughout (conditions): tags: N-Gal4 AD-HA kept; label: inside an RPR1-promoter hybrid RNA with tandem MS2 sites; ssRNA

One test has as its target PUM1 PUF domain R2-SWG (Homo sapiens, UniProt Q14671 828-1176, N899S;Y900W;Q903G). The method in brief: (§1)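 Pumilio-1 PUF domain libraries, randomized (NNK) at the three base-contacting residues of each repeat, were co-expressed with matching RNA elements from a centromeric plasmid in strain YBZ-1 (LexA–MS2 coat fusion, HIS3 reporter). Transformants were plated on SC-Leu (input) and SC-Leu-His + 0.5 mM 3-AT (selection) for four days, and repeat regions were PCR-amplified and Illumina-sequenced. The interaction score is the log2 change in variant frequency from input to selection, with pseudocount 1 where absent.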

In the next test the target is PUM1 PUF domain R1-RLS (Homo sapiens, UniProt Q14671 828-1176, S863R;R864L;Q867S). The method in brief:
as §1

The target in the next test is PUM1 PUF domain R7-KSV (Homo sapiens, UniProt Q14671 828-1176, S1079K;N1080S;E1083V). The method in brief:
as §1

Another test concerns the target PUM1 PUF domain R3-SRR (Homo sapiens, UniProt Q14671 828-1176, C935S;Q939R). The method in brief:
as §1

The next test deals with PUM1 PUF domain R3-RSF (Homo sapiens, UniProt Q14671 828-1176, C935R;R936S;Q939F). The method in brief: as §1
Another test deals with PUM1 PUF domain R3-IFA (Homo sapiens, UniProt Q14671 828-1176, C935I;R936F;Q939A). The method in brief:
as §1

A further test concerns the target PUM1 PUF domain R4-CPV (Homo sapiens, UniProt Q14671 828-1176, N971C;H972P;Q975V). The method in brief:
as §1

For another test, the target named is PUM1 PUF domain R4-DHT (Homo sapiens, UniProt Q14671 828-1176, N971D;Q975T). The method in brief:
as §1

Another test has as its target PUM1 PUF domain R5-NQR (Homo sapiens, UniProt Q14671 828-1176, C1007N;R1008Q;Q1011R). The method in brief: as §1
The target of the next test is PUM1 PUF domain R5-RFV (Homo sapiens, UniProt Q14671 828-1176, C1007R;R1008F;Q1011V). The method in brief:
as §1

The target of the next test is PUM1 PUF domain R5-ISR (Homo sapiens, UniProt Q14671 828-1176, C1007I;R1008S;Q1011R). The method in brief: as §1

For the sequence “GGCUAGAACUAGUGGAUCCCCCGGCGCCCGGCGGCUCGAGCCCGGGUAAGUGUAAAGAGUCUGCAUGCCGCCGGGCGCCAUGCCUGCAGGUCGACUCUAGAAAACAUG”, the binding signal with PUM1 PUF domain R2-SWG is 1.53 log2 enrichment (interaction score). “GGCUAGAACUAGUGGAUCCCCCGGCGCCCGGCGGCUCGAGCCCGGGUAAGUGUAAAUUGUCUGCAUGCCGCCGGGCGCCAUGCCUGCAGGUCGACUCUAGAAAACAUG”: in the test with PUM1 PUF domain R1-RLS, the binding signal was 2.64 log2 enrichment (interaction score). For the sequence “GGCUAGAACUAGUGGAUCCCCCGGCGCCCGGCGGCUCGAGCCCGGGUAAGUCUAAAUAGUCUGCAUGCCGCCGGGCGCCAUGCCUGCAGGUCGACUCUAGAAAACAUG”, the binding signal with PUM1 PUF domain R7-KSV is 3.22 log2 enrichment (interaction score). Take “GGCUAGAACUAGUGGAUCCCCCGGCGCCCGGCGGCUCGAGCCCGGGUAAGUGUAAUUAGUCUGCAUGCCGCCGGGCGCCAUGCCUGCAGGUCGACUCUAGAAAACAUG”: the binding signal in the test with PUM1 PUF domain R3-SRR was 3.98 log2 enrichment (interaction score); in the test with PUM1 PUF domain R3-RSF, 3.86 log2 enrichment (interaction score); with PUM1 PUF domain R3-IFA, 3.87 log2 enrichment (interaction score). On to “GGCUAGAACUAGUGGAUCCCCCGGCGCCCGGCGGCUCGAGCCCGGGUAAGUGUACAUAGUCUGCAUGCCGCCGGGCGCCAUGCCUGCAGGUCGACUCUAGAAAACAUG”, for which the values for the binding signal with PUM1 PUF domain R4-CPV and with PUM1 PUF domain R4-DHT were 1.61 log2 enrichment (interaction score) and 2.73 log2 enrichment (interaction score), respectively.

Turning to “GGCUAGAACUAGUGGAUCCCCCGGCGCCCGGCGGCUCGAGCCCGGGUAAGUGUAAGUAGUCUGCAUGCCGCCGGGCGCCAUGCCUGCAGGUCGACUCUAGAAAACAUG”, the binding signal in the test with PUM1 PUF domain R3-SRR was 2.24 log2 enrichment (interaction score). As for “GGCUAGAACUAGUGGAUCCCCCGGCGCCCGGCGGCUCGAGCCCGGGUAAGUGUAAAUCGUCUGCAUGCCGCCGGGCGCCAUGCCUGCAGGUCGACUCUAGAAAACAUG”, the binding signal with PUM1 PUF domain R1-RLS was 1.22 log2 enrichment (interaction score). As for “GGCUAGAACUAGUGGAUCCCCCGGCGCCCGGCGGCUCGAGCCCGGGUAAGUGUAACUAGUCUGCAUGCCGCCGGGCGCCAUGCCUGCAGGUCGACUCUAGAAAACAUG”, the binding signal with PUM1 PUF domain R3-SRR was 3.34 log2 enrichment (interaction score). With “GGCUAGAACUAGUGGAUCCCCCGGCGCCCGGCGGCUCGAGCCCGGGUAAGUGUCAAUAGUCUGCAUGCCGCCGGGCGCCAUGCCUGCAGGUCGACUCUAGAAAACAUG”, the binding signal with PUM1 PUF domain R5-NQR was 4.31 log2 enrichment (interaction score); with PUM1 PUF domain R5-RFV, 5.48 log2 enrichment (interaction score); in the test with PUM1 PUF domain R5-ISR, 3.12 log2 enrichment (interaction score).
